HepG2 tox – kills HepG2 cells in TGF-b inhibitor counter-screen. Potency, µM (top dose mostly 46.1 µM), inactives show at the highest dose activity change, negative = cytotoxicity, actives largely listed as cytotoxic. HepG2 CAGA-GFP viability, ATP luminescence, 18 h. 410,000 compounds, 0.76% hits
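HepG2 CAGA-GFP cells (1000/well, DMEM with 1% FBS) received compound, then TGF-beta at 500 pg/mL final, and were incubated 18 hours at 37 degrees C. Viability was read by CellTiter-Glo luminescence. Media-only wells were set as complete cell-killing and DMSO as no toxicity.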
ATXN2 expr inh – ATXN2 expression inhibition. HEK-293 ATXN2-luciferase reporter, luminescence, 24 h. 360,000 compounds, 0.72% hits. Potency, µM (series often up to 57 µM), for inactives: at the highest dose activity change, negative = inhibition, actives largely listed as inhibitors; note: % is set by controls: 0 for no effect and ±100 for the full control effect; nearly all actives have a fitted effect of over 55% in size
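qHTS (up to 57 uM final) was run with 24 h compound exposure of reporter cells at 37 °C. Each well was multiplexed: SteadyGlo luminescence measured ATXN2-luciferase expression after a fluorogenic Gly-Phe-AFC viability readout (25 uM final).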
Gal4-VP16 FLuc – counter-screen for ROR gamma inhibitors: Gal4-VP16 reporter; Potency, µM (doses to about 53.6 µM), without a hit: at the highest dose activity, negative = inhibition, usual class: inhibitors; AID 2546; 310,000 compounds, 3.5% hits; Drosophila S2 Gal4-VP16 UAS-luciferase, luminescence, 20 h;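 note: Gal4-VP16 expression switched on by copper sulfate through the metallothionein promoter; % is set by controls: 0 for no effect and ±100 for the full control effect; nearly all actives have a fitted effect of over 50% in size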
TGFb SMAD3 inh – TGF-b pathway inhibition; HepG2 CAGA-GFP TGF-b/SMAD3 reporter, GFP fluorescence, 18 h; TGF-beta stimulated, 500 pg/mL final; 410,000 compounds, 1.2% hits; Potency, µM (top dose mostly 46.1 µM), without a hit: at the highest dose activity, negative = inhibition, usual class: inhibitors; AID 588855; note: % is set by controls: 0 for no effect and ±100 for the full control effect; nearly all actives have a fitted effect of over 65% in size
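HEPG2 CAGA-GFP cells (1000/well, DMEM with 1% FBS) were pre-incubated 2 h at 37 degrees C, given compound by pin tool, then stimulated with TGF-beta at 500 pg/mL final for 18 h before per-cell GFP fluorescence imaging.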
RORg inh – ROR gamma (mouse) transcription inhibition. 310,000 compounds, 5.4% hits. Potency, µM (highest dose often 53.6 µM), without a hit: at the top dose activity change, negative = inhibition, most hits filed as inhibitors. Drosophila S2 Gal4-RORgamma UAS-luciferase reporter, 20 h. P51450; note: % is set by controls: 0 for no effect and ±100 for the full control effect; nearly all actives have a fitted effect of over 60% in size
Target sequence (P51450 whole entry, looked up, the tested form may be a part): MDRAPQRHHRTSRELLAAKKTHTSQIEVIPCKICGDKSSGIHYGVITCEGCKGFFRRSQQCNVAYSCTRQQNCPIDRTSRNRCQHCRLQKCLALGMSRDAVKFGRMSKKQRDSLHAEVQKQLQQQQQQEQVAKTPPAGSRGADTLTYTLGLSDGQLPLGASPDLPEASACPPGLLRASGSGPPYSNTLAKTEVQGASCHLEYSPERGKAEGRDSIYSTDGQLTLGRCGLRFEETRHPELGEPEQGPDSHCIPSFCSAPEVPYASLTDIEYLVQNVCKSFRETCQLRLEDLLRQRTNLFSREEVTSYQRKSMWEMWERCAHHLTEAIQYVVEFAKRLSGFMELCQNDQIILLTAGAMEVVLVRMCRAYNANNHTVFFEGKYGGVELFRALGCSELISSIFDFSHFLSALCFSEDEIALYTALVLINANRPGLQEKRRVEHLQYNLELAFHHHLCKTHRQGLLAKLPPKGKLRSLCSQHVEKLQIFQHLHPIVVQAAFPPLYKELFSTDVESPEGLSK
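Compounds are pin-transferred onto Drosophila Schneider cells expressing a copper-inducible Gal4–ROR gamma transactivation domain fusion. After 1 hr, copper sulfate is added to 700 uM final; luciferase is read 20 hr later.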
ATXN viability – reduces viability in counter-screen for ATXN expression inhibitors. S2 cells (HEK-293 line with an ATXN2-luciferase reporter) viability, CellTiter-Fluor protease fluorescence, 24 h. Potency, µM (top dose mostly 56.7 µM), hits mostly cytotoxic. 400,000 compounds, 0.49% hits; note: nearly all actives have a fitted effect of over 40% in size
* = called active by the depositor; i = inactive; ? = inconclusive; . = not tested or not shown; [ ] = dose if it differs, or a comment. A selection: hits, their analogues and other compounds. The true share with any hit is near 6.3%. Calls come from the whole dose curve; as a rule, active = well fitted curve in the direction sought with a large enough effect; inconclusive = small, poorly fitted or top-dose-only effect, or another doubt; inactive = no such curve, though single readings can be large; an effect the other way counts as inactive or inconclusive. Potency is the fitted concentration of half-maximal effect.

SMILES | HepG2 tox | ATXN2 expr inh | Gal4-VP16 FLuc | TGFb SMAD3 inh | RORg inh | ATXN viability
C=C1C(C2(C)C=CC(=O)C(C)(C)C2CC(=O)OC)CC[C@@]2(C)C(c3ccoc3)OC(=O)C3OC132 (stereo partly drawn) | . | . | -12% | . | 27% | .
CCCCCCCCCCCCCC[N+](C)(C)C | . | 22µM* | ? | . | ? | ?
Cc1ccc(-n2ncc3c(Nc4cccc(Cl)c4)ncnc32)c(C)c1 | -62% | . | . | ? | . | .
Cc1ccccc1C1(CC(=O)N2CCCC(C)C2)CC(=O)N(Cc2cccnc2)C1=O (stereo not drawn) | . | . | . | . | . | i
Cc1csc(NC(=O)c2cc[n+]([O-])cc2)n1 | 2% | . | -22% | 6% | 14% | ?
COc1cccc(CNc2nc(Cl)nc3nc[nH]c23)c1 | -10% | . | . | 1% | . | .
C[C@H](O)[C@@H]1C(=O)N2CCc3c([nH]c4ccccc34)[C@@H]2C[C@@H]1N(C)C(=O)Nc1cc(Cl)cc(Cl)c1 | -12% | 0% | . | ? | . | ?
Cc1ccccc1NC(=S)NCCO | -5% | -19%[11.3 µM] | -3% | -2% | 24% | i
CCNC(=S)N/N=C/c1cn(Cc2ccc(F)cc2)c2ccccc12 | -2% | ? | 1.8µM* | ? | 1.1µM* | ?
Cc1c2ccccc2c(CSC(=N)N)c2ccccc12 | . | . | ? | . | 11µM* | .
O=C1C(=O)c2c(ccc3ccccc23)-c2ccccc21 | -4% | 3.2µM* | . | ? | . | 5µM*
COc1ccc(C(=O)Cn2cnc3ccccc3c2=O)c(OC)c1 | -4% | 55% | 8.9µM* | -21% | 4.5µM* | i
CC(CCC(C)[n+]1cccc(Br)c1)[n+]1cccc(Br)c1 (stereo not drawn) | 7% | . | . | -1% | . | .
CCCOc1ccc(C(=O)C(CN2CCCC2)c2ccccc2)cc1 (stereo not drawn) | -92% | ? | ? | ? | ? | ?
CCOC(=O)c1ccc(NC(=S)NC(=O)c2cncc(Br)c2)cc1 | 8% | -11% | ? | 4% | 2.2µM* | i
CC(=O)NS(=O)(=O)c1ccc(NC(=O)c2ccc3c(c2)OCO3)cc1 | 4% | 35% | 0% | 6% | 20µM* | ?
Cc1cccc2nc(-c3cccc(NS(=O)(=O)c4ccccc4)c3)cn12 | -9% | -17% | . | -3% | . | i
Fc1ccc(NC(=S)N2CCn3cccc3C2c2cccnc2)cc1 (stereo not drawn) | 0% | -12% | 3% | ? | 9% | i
CCC(=O)Nc1ccc(S(=O)(=O)NCc2cccn2Cc2cccc(C)c2)cc1 | -18% | -28% | . | ? | . | ?
CC(=O)NS(=O)(=O)c1ccc(NC(=S)NC(=O)C2CCC2)cc1 | -6% | -8% | . | -5% | . | i
Cc1cccc(C)c1NC(=O)CN1CCN(c2ccc(C(F)(F)F)cn2)CC1 | -23% | -19% | . | ? | . | ?
CCN1CCc2c(sc(-n3cccc3)c2C(C)NC(=O)Nc2ccc(C(=O)OC)cc2)C1 (stereo not drawn) | -30% | . | . | 10µM* | . | .
OC(COc1cccc2ccccc12)CN1CCN(c2ccc(Cl)cc2)CC1 (stereo not drawn) | -94% | . | 1% | 16µM* | 16% | ?
CC(C)CCn1c(COc2ccccc2)n[nH]c1=S | 7% | 4%[11.3 µM] | ? | 13% | 1.1µM* | ?
S=c1[nH]nc(-c2ccccc2)n1/N=C/c1ccc(Cl)cc1 | -60% | . | ? | ? | 1.1µM* | ?
O=C(O)c1cccc(NC(=O)c2cn(-c3ccccc3)nc2-c2cc3ccccc3o2)c1 | -24% | 42% | -7% | -7% | ? | ?
Cc1ccc(C)c(CN2C(=O)c3ccccc3Sc3ccc(C(=O)NCc4ccc5c(c4)OCO5)cc32)c1 | -19% | . | . | -15% | . | .
Cc1ncc2c(c1CNC(=O)c1cncs1)CCN(C(=O)c1cc(F)c(F)cc1F)C2 | . | . | . | . | . | i
S=C(NC1CCCCC1)N1CCc2[nH]c3ccccc3c2C1 | 6% | -10% | -6% | -6% | -16% | i
